PubChem BioAssay (NCATS)
Results filed as inconclusive are left out. Values without a mark were called inactive. Activity calls are given as the source filed them. The call rests on the fitted dose curve.

Target: Cytochrome P450 1A2 (Homo sapiens) (UniProt P05177)
Test: p450-cyp1a2 (AID 410);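 on activity change, negative = inhibition: -100% = full effect of reference inhibitor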
Details: recombinant CYP1A2, luciferin-ME demethylation, luminescence; series mostly up to 57 µM; activity change, negative = inhibition: at the top concentration
Outline: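 Luminescent demethylation readout: Luciferin-ME (100uM, equal to Km) turned over by 20nM CYP1A2 for 60 min at room temperature after NADPH regeneration addition, following 10 min compound preincubation. Normalization used 57 uM furafylline as full inhibition.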
Potency means the concentration at half of the fitted maximal effect.

Chain of Cytochrome P450 1A2 (Homo sapiens) (P05177 whole entry, looked up): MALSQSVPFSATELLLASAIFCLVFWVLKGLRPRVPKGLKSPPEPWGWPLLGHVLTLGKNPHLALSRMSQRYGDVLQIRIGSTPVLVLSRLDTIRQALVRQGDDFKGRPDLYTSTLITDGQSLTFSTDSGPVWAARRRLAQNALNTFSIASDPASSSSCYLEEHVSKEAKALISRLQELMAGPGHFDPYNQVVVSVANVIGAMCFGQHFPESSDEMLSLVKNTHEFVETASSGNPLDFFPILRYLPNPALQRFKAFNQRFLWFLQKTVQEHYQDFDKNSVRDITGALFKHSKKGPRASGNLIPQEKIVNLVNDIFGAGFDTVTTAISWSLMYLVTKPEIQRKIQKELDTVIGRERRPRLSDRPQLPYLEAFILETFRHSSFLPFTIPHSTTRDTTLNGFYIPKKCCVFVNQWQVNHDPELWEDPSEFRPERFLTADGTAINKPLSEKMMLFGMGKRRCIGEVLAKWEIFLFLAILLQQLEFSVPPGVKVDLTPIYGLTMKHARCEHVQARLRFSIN

Row | Compound | activity change, negative = inhibition [%] | Potency
1 | CC(C)C[C@@H](CC(=O)N[C@@H](CCC(=O)O)CC(=O)O)NC(=O)[C@@H]1CCCC[C@H]1NC(=O)C[C@@H](NC(=O)C[C@H](Cc1ccccc1)NC(=O)[C@@H]1CCCC[C@H]1N)C(C)C | -9.7 | 
2 | CC(C)C[C@@H](CC(=O)N[C@@H](CCCN)CC(=O)N[C@@H]1CCCC[C@H]1C(=O)N[C@H](CC(=O)N[C@@H](CCC(=O)O)CC(=O)O)Cc1c[nH]c2ccccc12)NC(=O)[C@@H]1CNCC[C@H]1N | -30 | 
3 | CC(C)C[C@@H](CC(=O)N[C@@H](CCC(=O)O)CC(=O)O)NC(=O)[C@@H]1CNCC[C@H]1NC(=O)C[C@@H](NC(=O)C[C@H](Cc1ccccc1)NC(=O)[C@@H]1CNCC[C@H]1N)C(C)C |  | 31.6 µM (active)
4 | CC(C)C[C@@H](CC(=O)N[C@@H](CCC(=O)O)CC(=O)O)NC(=O)[C@@H]1CNCC[C@H]1NC(=O)C[C@H](CCCN)NC(=O)C[C@H](Cc1c[nH]c2ccccc12)NC(=O)[C@@H]1CNCC[C@H]1N | -19 | 
5 | CC(C)[C@@H](CC(=O)N[C@@H]1CCCC[C@H]1C(=O)N[C@H](CC(=O)N[C@@H](CCC(=O)O)CC(=O)O)Cc1c[nH]c2ccccc12)NC(=O)C[C@H](CO)NC(=O)[C@@H]1CNCC[C@H]1N | -5.8 | 
6 | NCCC[C@@H](CC(=O)N[C@@H]1CCCC[C@H]1C(=O)N[C@H](CC(=O)N[C@@H](CCC(=O)O)CC(=O)O)Cc1c[nH]c2ccccc12)NC(=O)C[C@H](CO)NC(=O)[C@@H]1CCCC[C@H]1N | -24.7 | 
7 | NCCC[C@@H](CC(=O)N[C@@H]1CCCC[C@H]1C(=O)N[C@H](CC(=O)N[C@@H](CCC(=O)O)CC(=O)O)Cc1c[nH]c2ccccc12)NC(=O)C[C@H](Cc1c[nH]c2ccccc12)NC(=O)[C@@H]1CCCC[C@H]1N | -13.1 | 
